Results taken from PubChem BioAssay (NCI).
Compounds without any hit were thinned out: in the full panel of roughly 79,000, 15% have a hit. Activity calls are given as the source filed them. Rule as the data show it: active = growth inhibition above about 70%; inactive = the rest.

What was measured:
[1] = NCI Yeast Anticancer Drug Screen. Data for the rad50 strain (AID 155);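 also: 0% = growth of vehicle-only cultures of the same strain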; settings: S. cerevisiae rad50 strain growth inhibition; at 50.0 µM; active compounds read high
In short: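 Genetically altered yeast (DNA repair pathway); compound treatment; growth inhibition vs vehicle ctrl.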

[2] = NCI Yeast Anticancer Drug Screen. Data for the mec2-1 strain (AID 157); settings: S. cerevisiae mec2-1 strain, at 50.0 µM, active compounds read high
In short: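 Each compound was tested on mec2-1 yeast, a strain altered in DNA damage repair or cell cycle control. Growth inhibition is reported relative to vehicle.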

[3] = NCI Yeast Anticancer Drug Screen. Data for the sgs1 mgt1 strain (AID 161);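 also: 0% = growth of cultures given vehicle only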; settings: S. cerevisiae sgs1 mgt1 strain, at 50.0 µM, active compounds read high
In short: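 Mutant yeast exposed to compound; growth scored against vehicle-only wells.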

[4] = NCI Yeast Anticancer Drug Screen. Data for the cln2 rad14 strain (AID 165);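 also: 0% = growth equal to vehicle treated cultures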; settings: S. cerevisiae cln2 rad14 strain, at 50.0 µM, active compounds read high
In short: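 Test compounds were added to cln2 rad14 yeast cultures; inhibition of growth was then determined by comparison with vehicle treatment.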

[5] = NCI Yeast Anticancer Drug Screen. Data for the bub3 strain (AID 167); settings: S. cerevisiae bub3 mutant strain, at 50.0 µM, active compounds read high
In short: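 Yeast carrying a defined mutation is treated with each compound, and growth is compared with that of vehicle-exposed cells to give inhibition.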

[6] = NCI Yeast Anticancer Drug Screen. Data for the mlh1 rad18 strain (AID 175); settings: S. cerevisiae mlh1 rad18 strain growth inhibition; at 50.0 µM; active compounds read high
In short: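 Inhibition values reflect reduced growth of mutant yeast versus vehicle-treated controls following compound exposure; the mutations affect DNA damage repair.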

Measured: growth inhibition

c1ccc(C(Sc2c[nH]c3ccccc23)(c2ccccc2)c2ccccc2)cc1 (tested in a mixture with another compound)
inactive: [1] -20.4% | [2] -11.7% | [3] 9.8% | [4] 1.9% | [5] -38.5% | [6] -25.1%

CC(C)(O)C12CC3CC(CC(C3)C1)C2
inactive: [1] 18.4% | [2] -6.15% | [3] 8.35% | [4] -38.2% | [5] 5.25% | [6] 0.2%

Cc1cccc(C(C)C)c1NC(=O)C(=O)CC(=O)c1c(C)n([O-])c2ccccc2[n+]1=O
inactive: [1] -7.2% | [2] 9.45% | [3] -10% | [4] 12.2% | [5] -13.1% | [6] -16.2%

Nc1nc(O)cc(=O)[nH]1
inactive: [1] 3.35% | [2] -1.95% | [3] -0.65% | [4] -8.5% | [5] 2.35% | [6] -3.25%

[Mn].[NH-]C(CSSCC(N)C(=O)O)C(=O)O (configuration not stated)
inactive: [1] -2.45% | [2] -0.4% | [3] -1% | [4] 5.5% | [5] 22.6% | [6] 9%

CC(=O)C(CCC(=O)O)(CCC(=O)O)c1ccccc1
inactive: [1] 2% | [2] 21.6% | [3] 5.3% | [4] -49.4% | [5] 13.7% | [6] 20.2%

COC(=O)Nc1nc2ccc(C3c4c(n[nH]c4C)CC(C)(O)C3C(C)=O)cc2[nH]1 (configuration not stated)
inactive: [1] 20.4% | [2] 3.85% | [3] -7.3% | [4] -6.5% | [5] 0.45% | [6] 10.6%

CCCCCCCC(=O)Nc1nnc(SCCCCCCCCCCSc2nnc(NC(=O)CCCCCCC)s2)s1
inactive: [1] -33.5% | [2] -14.9% | [3] -5.55% | [4] -52.3% | [5] -0.5% | [6] -4.45%

CC(C)(O)c1c(F)c(F)c(F)c(F)c1F
inactive: [1] 17.2% | [2] -13.7% | [3] 5.1% | [4] 17.6% | [5] 27.8% | [6] 7.15%

CCC(C)C(=O)/C=C/c1ccccc1 (configuration not stated)
inactive: [1] 14.2% | [2] -6.15% | [3] -2.85% | [4] -25.3% | [5] 21.3% | [6] -12.1%

O=c1c(SCc2ccc(Cl)c(Cl)c2)c(SCc2ccc(Cl)c(Cl)c2)cnn1-c1ccccc1
inactive: [1] -8.5% | [2] -11.5% | [3] -6.05% | [4] -1.6% | [5] -13.4% | [6] 15.3%

CC(C)(C)[Si](C)(C)OCCc1ccccc1C1CC2(S(=O)(=O)c3ccccc3)ON1CC2S(=O)(=O)c1ccccc1 (configuration not stated)
inactive: [1] 15.1% | [2] -1.7% | [3] -8.2% | [4] -12.6% | [5] 8.4% | [6] 21.4%

O=C(Nc1ccc(S(=O)(=O)/N=c2\ncccn2C(=O)C(C(F)(F)F)C(F)(F)F)cc1)C(C(F)(F)F)C(F)(F)F
inactive: [1] -5% | [2] 11.9% | [3] -0.65% | [4] 22.2% | [5] 28.4% | [6] -26.8%

CCN(CC)/C(C=[N+]=[N-])=N\C(N)=N\S(=O)(=O)c1ccc(OC)cc1
inactive: [1] -37.2% | [2] -13.9% | [3] -13.8% | [4] -28% | [5] 4.05% | [6] 13.4%

Cn1c(=O)c2nc3c(=O)n(C)c(=O)n(CC(N)=O)c3nc2n(C)c1=O
inactive: [1] 28.2% | [2] -5.65% | [3] 14.9% | [4] 26.2% | [5] 12.1% | [6] 21.4%

CNC(=S)NNC1=NCCCCN1
inactive: [1] -41.2% | [2] -20% | [3] -16.1% | [4] 3.9% | [5] 2.1% | [6] -16.1%

COc1cc(/C=C2\SC(=S)N(C=C3C(=O)NC(=O)NC3=O)C2=O)cc(OC)c1OC
inactive: [1] 7.5% | [2] -0.75% | [3] 19.1% | [4] 11.8% | [5] 7% | [6] 5.65%

N#CCCN(CCC#N)C(Cc1cn(CCC#N)cn1)C(=O)O (configuration not stated)
inactive: [1] -8.5% | [2] 6.35% | [3] 4.95% | [4] -13.2% | [5] 5.35% | [6] 10.8%

CC(NC(=O)C(C)NC(=O)C(N)CCP(C)(=O)O)C(=O)O (configuration not stated)
inactive: [1] -20.6% | [2] -15% | [3] -15.2% | [4] -8.2% | [5] -12.2% | [6] -9.2%

CCC(=O)NCCO
inactive: [1] -26.9% | [2] -17.7% | [3] -5.65% | [4] -103% | [5] -9% | [6] -5.25%

O=C1CSC(c2ccc(Cl)cc2)N1c1ccc(-n2c(-c3ccccc3)nc3ccccc3c2=O)cc1 (configuration not stated)
inactive: [1] -3.65% | [2] -12.2% | [3] 5.35% | [4] -43.4% | [5] -0.7% | [6] 14.8%

COc1cc(C(OC(C)=O)OC(C)=O)c(Cl)cc1OC(C)=O
inactive: [1] 5.5% | [2] 5.15% | [3] 17.1% | [4] -2.1% | [5] -2.6% | [6] 11.8%

COC(=N)c1ncn(Cc2ccccc2)c1N
inactive: [1] -21.6% | [2] -28.6% | [3] -11.9% | [4] -24.4% | [5] -7.35% | [6] -37.3%

CN(C)C(=O)C1C2CC3OC(=O)C1C3C2 (configuration not stated)
inactive: [1] 15.8% | [2] -5.4% | [3] 6.2% | [4] -41.3% | [5] -1.65% | [6] -0.6%

CCCCCCCCCCCCCCS(=O)(=O)CCCl
inactive: [1] -5.85% | [2] -6.1% | [3] -21.2% | [4] -6.1% | [5] -5.2% | [6] -7.5%

O=C(CC1C(=O)Nc2ccccc2S1=O)Nc1ccc(Cl)cc1 (configuration not stated)
inactive: [1] 41.9% | [2] 38% | [3] 59.8% | [4] 18.4% | [5] 48% | [6] 56.3%

O=C1CSC(c2ccc([N+](=O)[O-])cc2)N1c1nc(-c2ccc3c(c2)CCCC3)cs1 (configuration not stated)
inactive: [1] 32.1% | [2] 2.85% | [3] 21.1% | [4] 9.3% | [5] 1% | [6] 31.5%

CCOC(=O)NN(C(=O)OCC)C(C(C)=O)c1ccccc1 (configuration not stated)
inactive: [1] 3.95% | [2] -3.35% | [3] -10.8% | [4] -9.35% | [5] -0.7% | [6] 17.3%

CC(=O)Nc1ccc(C(=O)N2N=C(C)/C(=C/c3cccc([N+](=O)[O-])c3)C2=O)cc1
inactive: [1] -9.8% | [2] -17.6% | [3] -47.5% | [4] 2.55% | [5] -21.9% | [6] -32.2%

COc1ccccc1C1c2cc3c(cc2OC(C)(OC)C1C)OCO3 (configuration not stated)
inactive: [1] -3.4% | [2] -17.2% | [3] 18.1% | [4] -12.7% | [5] -10.2% | [6] 14.1%

COc1ccc(C2(c3ccc(OC)cc3)c3ccccc3Cc3c(OC)cccc32)cc1
inactive: [1] -1.55% | [2] 16.7% | [3] -5.65% | [4] 2.8% | [5] -11.2% | [6] 6.4%

CCOC(=O)C(C(=O)OCC)C(C)(C)C
inactive: [1] -96.7% | [2] -18.3% | [3] -28.2% | [4] -36.4% | [5] -3.85% | [6] -9.2%

CCCC(=N)OCC
inactive: [1] -3.45% | [2] -27.4% | [3] -20.4% | [4] -0.45% | [5] 3.75% | [6] -5.05%

O=C1OC(c2ccccc2)(c2ccc(Cl)cc2)CC1/C=C(\c1ccccc1)c1ccc(Cl)cc1 (configuration not stated)
inactive: [1] -2% | [2] 6.65% | [3] 6.6% | [4] -10.4% | [5] -7.4% | [6] 3.65%

O=C(NN1C(=O)C(Cl)C1c1cccc([N+](=O)[O-])c1)c1ccccc1O (configuration not stated)
inactive: [1] -17.4% | [2] -26.1% | [3] -37.5% | [4] 1.1% | [5] -27.1% | [6] -25.1%

COC(=O)NS(=O)(=O)C1=Cc2cccc3cccc1c23
inactive: [1] 8.55% | [2] 4.95% | [3] 9.25% | [4] 9.75% | [5] 6.35% | [6] 8.4%

Cc1cc(=O)n2cn[nH]c2n1
inactive: [1] 24.4% | [2] -11.6% | [3] 24.1% | [4] 5.25% | [5] 9.25% | [6] 25.8%
